# According to PubChem BioAssay AID2314 (National Center for Advancing Translational Sciences (NCATS), 2010):
# Where “and” joins values, the source holds several entries; their conditions need not be identical. Equal entries are not always repeated. Screen size: about 300,000 compounds; about 37,000 (12%) were called active. The sample holds actives, similar compounds and a random draw of the others, so the mix is not that of the screen. Values without a mark were called inactive. Rule as the data show it: active = max response mostly above about 13% (no sharp cut-off); inactive = mostly below about 14%.
# Experiment: Cycloheximide Counterscreen for Small Molecule Inhibitors of Shiga Toxin; also: read at 38.3 µM for the half of the compounds with a filed dose; 0% is about no effect
# Conditions: cell reporter, cycloheximide protein synthesis inhibition counterscreen; hits give high values
row,SMILES,max response
1,Cc1cc(C)n(C(=O)c2ccc(S(=O)(=O)N3CCCC3)cc2)n1,-2.32%
2,CCCCNC(=O)N(O)C1N(/N=C/c2ccc(N(C)C)cc2)C(=S)SC1(C)C (centres undefined),-1.87%
3,COc1ccc(-c2cc(=O)oc3cc(OC(C)C(=O)Nc4ccc(CN5CCOCC5)cc4)ccc23)cc1 (centres undefined),-4.69%
4,NC(=O)c1sc2nc3c(c(-c4ccccc4)c2c1N)CCC3,-2.08%
5,O=C1CSC(=S)N1c1ccc(Cl)c(Cl)c1,3.61%
6,O=C(CS(=O)(=O)Cc1ccccc1)NCC1CCCO1 (centres undefined),-0.705%
7,NC(=O)CCC(NS(=O)(=O)c1ccc(Cl)cc1)C(=O)NCc1ccccc1Cl (centres undefined),-1.61%
8,COCc1cc(C)nc(SCC(=O)Nc2cccc(C)c2)c1C#N,5.77%
9,CC(=O)C1=C(O)C(=O)N(c2cccnc2)C1c1ccc([N+](=O)[O-])cc1 (centres undefined),-2.81%
10,Cc1cc(C)cc(NC(=O)C2CCN(c3nc(C)cc(C)n3)CC2)c1,-2.08%
11,COc1cc(C(=O)NC2CCN(Cc3ccccc3)CC2)cc(Cl)c1OC(C)C,-3.58%
12,C=CCn1c(CNS(=O)(=O)c2ccc(Br)cc2)nnc1SC,-1.32%
13,O=C(CCS(=O)(=O)c1ccccc1)Nc1nc2c(s1)CCCC2,5.94%
14,NC(=S)N/N=C/c1ccc([N+](=O)[O-])cc1,2.05%
15,CCOc1ccc(S(=O)(=O)NCc2ccc3c(c2)OCO3)cc1C,-1.1%
16,C/C(CC(=O)Nc1cccc(F)c1)=N\NC(=O)C(=O)NC1CCCCC1,12.1% (active)
17,Cc1cccc(N2CCN(S(=O)(=O)c3ccc4[nH]c(=O)c(=O)[nH]c4c3)CC2C)c1 (centres undefined),-2.14%
18,O=C1COc2ccc(S(=O)(=O)Nc3ccc(OC(F)(F)F)cc3)cc2N1,-6.66%
19,O=[N+]([O-])c1ccccc1/C=C/CN1CCC(O)CC1,0.466%
20,Cc1ccc(-c2ccc(/C=C(\C#N)C(N)=S)o2)c([N+](=O)[O-])c1,16% (active)
21,Cc1cc(/C=N/Nc2ccc([N+](=O)[O-])cn2)c(C)n1-c1cccc(C(=O)O)c1,27.7% (active)
22,Cc1ccc(C(=O)CNc2ccc(F)cc2)cc1,13.3% (active)
23,CN(C)[C@@H]1C(=O)C(C(N)=O)=C(O)[C@@]2(O)C(=O)C3=C(O)c4c(O)ccc(Cl)c4[C@@H](O)[C@H]3C[C@@H]12,3.73%
24,CCOc1ccccc1/C=N/Nc1nc2ccccc2o1,11.2% (active)

row,SMILES,max response
1,CC(C)(CNC(=O)Cc1ccc(Cl)cc1Cl)N1CCOCC1,-3.1%
2,CCOC(=O)c1cc(C)sc1NC(=O)C1CCC1,6.29%
3,CC(C)(C)NS(=O)(=O)c1ccc(NC(=O)NC2CCCCC2)cc1,9%
4,C=C1/C(=C\C=C2\CCCC3(C)C2CCC3C(C)/C=C/C(O)C2CC2)CC(O)CC1O (centres undefined),-6.77%
5,Cc1cc(=O)oc2cc(OCCC[n+]3ccccc3)ccc12,1.33%
6,CCC(C)c1ccc(NC(=S)NCc2ccccn2)cc1 (centres undefined),17.3% (active)
7,COC(=O)c1ccc(NC(=O)CSc2nnc(C3CC3)n2C)cc1,-2.61%
8,CCCOc1ccc(-c2nc(N)n[nH]2)cc1,27.8% (active)
9,Cc1ccccc1OCC(=O)Nc1ccc(S(=O)(=O)N2CCOCC2)cc1,4.38%
10,CCn1cc(C(=O)N2CC(C)CC(C)C2)c(=O)c2cc(S(=O)(=O)N3CCCC3)ccc21 (centres undefined),-2.89%
11,O=C(NCc1ccccc1Cl)C1CCCO1 (centres undefined),-1.7%
12,COc1ccc(S(=O)(=O)NC(C)c2ccccc2)cc1C(=O)N1CCCCC1 (centres undefined),8.07%
13,COc1ccc(N(CC(=O)Nc2ccc(F)c(F)c2)S(=O)(=O)c2c(C)[nH]c(=O)[nH]c2=O)cc1,-1.45%
14,CC(C)Nc1ccc(-n2nc3ccccc3[n+]2[O-])cc1,25.2% (active)
15,Cc1cccc(NS(=O)(=O)c2ccc([N+](=O)[O-])cc2)n1,-1.49%
16,CCc1ccc(NC(=O)Cn2nnc(C(=O)NCc3ccc4c(c3)OCO4)c2N)cc1,-3.61%
17,N#C/C(=C\c1ccc(N2CCOCC2)o1)C(=O)N1CCOCC1,1.71%
18,CC(C)(C)c1ccc(CCC2OCC(CN3CCOCC3)O2)cc1 (centres undefined),16.4%
19,Cc1ccc(NC(=O)/C(=C/c2ccc([N+](=O)[O-])cc2)NC(=O)c2ccccc2)cc1,-3.41%
20,O=c1[nH]c(CN2CCN(S(=O)(=O)c3ccc4c(c3)OCCO4)CC2)nc2sc3c(c12)CCCC3,-1.21%
21,Cn1c(N)c(C(=O)COC(=O)/C=C/c2ccc(OC(F)F)cc2)c(=O)n(C)c1=O,9.63%
22,C/C(Cc1ccccc1)=N\NC(=O)CNC(=O)c1ccc2c(c1)OCCO2,-2.54%
23,O=C(CCC(=O)N1CCCC1)Nc1ccc([N+](=O)[O-])cc1,-2.89%
24,O=C(N/N=C\c1cccc(Br)c1)c1ccccc1-n1cccc1,1.75%

row,SMILES,max response
1,CCN1CCN(C(=O)C2CCN(S(=O)(=O)c3cc(Cl)ccc3Cl)CC2)CC1,-1.01%
2,CCOC(=O)C(C)n1cnc2sc(C)c(C)c2c1=O (centres undefined),-0.534%
3,O=C(NC1CCCC1)C(NS(=O)(=O)c1ccc(Br)s1)c1ccccc1 (centres undefined),7.24%
4,NC1=NC(=O)C(Cc2cccc(Cl)c2)S1 (centres undefined),13%
5,COc1cc(/C=N/Nc2nn3cnnc3c3ccccc23)cc(OC)c1OC,17.3%
6,CC(=O)c1ccc(N2CCN(C(=O)C3CCN(S(=O)(=O)c4ccc5c(c4)CC(C)N5C(=O)C4CC4)CC3)CC2)cc1 (centres undefined),-0.93%
7,O=C(/C=C/Sc1ncn[nH]1)c1ccc(Cl)cc1,35.4% (active)
8,O=C(NCc1ccccc1)C(=O)NCC1OCCN1S(=O)(=O)c1ccc(Br)cc1 (centres undefined),9.31%
9,COC(=O)c1ccc([C@@H](O)[C@H](C)C(=O)CC(=O)OC(C)(C)C)cc1,16.5% and 4.37%
10,C/C(=N\NS(=O)(=O)c1ccc(Br)cc1)c1cccs1,-1.14%
11,CC1(C)C2CC=C(/C=N/NC(=O)c3ccc(Cl)cc3)C1C2 (centres undefined),10.5%
12,COc1ccc(CN(Cc2ccc(OC)cc2)C(=O)c2cccs2)cc1,4.04%
13,Cc1ccc(-n2c(C)nnc2SCC(=O)NC2CC2)cc1,1.87%
14,COc1ccc(-c2ccc(OC)c(C3C4C=CCC(C)C4C(=O)N3Cc3ccccc3)c2)cc1C (centres undefined),28.8%
15,CCC(NC(=O)c1cc(COc2ccc(F)c(F)c2)on1)c1ccncc1 (centres undefined),33.7% (active)
16,Cc1ccccc1OCC(=O)Nc1nc(C)c(C(=O)N(C)C)s1,7.85%
17,CCC(C)c1ccc(NC(=S)N2CCCC2)cc1 (centres undefined),35.2% (active)
18,O=C(N=C1SC2CS(=O)(=O)CC2N1c1cc(Cl)ccc1Cl)C1CC1 (centres undefined),8.54%
19,CC(=O)NS(=O)(=O)c1ccc2c(c1)Cc1cc(S(=O)(=O)NC(C)=O)ccc1-2,-0.942%
20,O=S(=O)(c1ccccc1)c1nc(-c2ccccc2)oc1NCCCN1CCOCC1,-2.06%
21,COc1cc2c(cc1OC)C(C(=O)NCc1ccco1)C1c3ccccc3CCN1C2=O (centres undefined),-2.13%
22,CS(=O)(=O)N1CCc2cc(C(=O)Nc3ccccc3Br)ccc21,30.9% (active)
23,O=C(Cn1c(NCCO)nc2ccccc21)c1ccc(Cl)cc1Cl,-1.01%
24,CCOc1ccc2cc(C#N)c(SCC(=O)OC)nc2c1,26.6% (active)

row,SMILES,max response
1,COc1cccc(N(CC(=O)NCc2ccccc2)C(=O)CCC(=O)Nc2nccs2)c1,-5.29%
2,O=C(Nc1ccc2nc3n(c(=O)c2c1)CCCCC3)c1ccccc1Cl,23% (active)
3,CC1CN(C(=S)Nc2ccc(S(N)(=O)=O)cc2)CC(C)O1 (centres undefined),-1.03%
4,CCCOc1ccc(N/C=C/C(=O)C(C)(C)C)cc1,33% (active)
5,O=C(CN1CCOC1=O)N1CCCC(Nc2ccc(F)c(F)c2)C1 (centres undefined),23.5% (active)
6,CC1(C)Oc2ccc3ccc(=O)oc3c2/C(=N/O)C1=O,7.27%
7,Cc1ccc(C(=O)N2CC(=O)Nc3ccc(F)cc3C2c2ccc(F)cc2)cc1 (centres undefined),-2.84%
8,Cc1ccc(-c2csc(NC(=O)c3cnccn3)n2)cc1C,1.6%
9,COc1ccc(C2=Nc3cc(C)ccc3OC2)cc1,33.1% (active)
10,COc1ccc(N2CC(C(=O)NCCS(=O)(=O)N3CCN(c4ccccc4)CC3)CC2=O)cc1 (centres undefined),5.23%
11,CS(=O)(=O)Nc1ccccc1N=C(c1ccccc1)c1ccccc1,-4.16%
12,COc1cccc(C(=O)OCc2cc(=O)oc3c(C)c(C)ccc23)c1OC,-3.37%
13,COc1ccccc1C1C(C(N)=O)=C(C)Nc2nc(CCCO)nn21 (centres undefined),-5.85%
14,O=C(Nc1ccc(F)cc1)c1cc2c(s1)CCCC2,34.8% (active)
15,CCOc1ccccc1C1CC(c2cccc(NS(C)(=O)=O)c2)=NN1C(=O)c1ccccc1 (centres undefined),-1.46%
16,N/C(=N\OC(=O)N1c2ccccc2Sc2ccccc21)c1ccc(Br)cc1,-1.54%
17,Cc1ccc(-c2nnc(CN3CCN(C)CC3)o2)cc1,11.1%
18,COc1ccc2c(c1OC)C(=O)c1ccccc1C2=O,2.67%
19,COc1cccc(N(CC(=O)Nc2cccc(N(C)S(C)(=O)=O)c2)S(C)(=O)=O)c1,-2.16%
20,COC(=O)C1=C(C)N(C(C)c2ccccc2)C(=O)/C1=C\c1ccco1 (centres undefined),12.5%
21,Cc1ccc(-c2cc(C(=O)N3CCc4ccccc4C3)no2)cc1,10.4%
22,C=CCn1c(SCc2ccc(C(=O)NCCO)cc2)nc2ccccc2c1=O,0.679%
